# Test results as given in PubChem BioAssay.
# Activity calls are given as the source filed them. How the calls were made is not given here.
# Test: enhancers of glutamate uptake in motor neurons, MN-1 cell line (AID 1612);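 further: tested at 1 µM final; 0% = mean of DMSO vehicle wells on each plate; positive means more glutamate uptake than control and negative means less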
# Details: MN-1 motor neuron cells, stronger effect = higher value
row,Compound,glutamate uptake change
1,NC(Cn1ccc(=O)c(O)c1)C(=O)O (stereo unspecified),15.6%
2,N#Cc1ccc2c(c1)N(CCCN1CCC(O)CC1)c1ccccc1S2,8.34%
3,O=C(O)c1cc([N+](=O)[O-])ccc1NCCCc1ccccc1,5.28%
4,O=c1c(-c2ccc(O)cc2)coc2cc(O)ccc12,12%
5,CC(C)=CCc1c2c(c3occ(-c4ccc(O)c(O)c4)c(=O)c3c1O)C=CC(C)(C)O2,0.58%
6,NC(=O)c1cccc(N)c1,20.1%
7,CCN1CCCC1CNC(=O)c1cc(S(N)(=O)=O)ccc1OC (stereo unspecified),-6.59%
8,COc1c(OC)c2occc2c2oc(=O)ccc12,-3.15%
9,NC1(C(=O)O)CCCC1,2.91%
10,CON,19.3%
11,C=NC(C(=O)NC1C(=O)N2C1SC(C)(C)C2C(=O)O)c1ccccc1 (stereo unspecified),4.77%
12,O=C1C=CC(=C(c2ccc(O)cc2)c2ccc(O)cc2)C=C1,-0.24%
13,COc1cc(OC)c2ccc(=O)oc2c1,-7.62%
14,O=C1c2ccc(O)c(O)c2C(=O)c2c(O)ccc(O)c21,32%
15,COc1cc(C)c2c(=O)cc(-c3ccccc3)oc2c1,-16.6%
16,O=C(O)c1cc(=O)c2cccc(O)c2[nH]1,9.13%
17,C[C@]12CCC3c4ccc(OS(=O)(=O)O)cc4CCC3C1CC[C@H]2O (stereo partly specified),-12.2%
18,NC1=NCCN1CC(=O)O,12.9%
19,CC(=O)c1c(O)c(C)c(O)c2c1OC1=CC(=O)C(C(C)=O)C(=O)C12C (stereo unspecified),-5.26%
20,CC(=O)N[C@@H]1[C@@H](O)[C@H](O)[C@@H](CO)O[C@H]1O,-1.05%

# Test: reducers of polyQ inclusions in PC12 cells, cell-based, NGF-treated PC12, GFPQ80 (AID 1614);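 further: lower means fewer inclusions and 0 means no inclusions at all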
# Details: PC12 NGF-treated GFP-polyQ80 inclusion reduction
row,Compound,inclusion score
1,NC(Cn1ccc(=O)c(O)c1)C(=O)O (stereo unspecified),2
2,O=C(O)c1cc([N+](=O)[O-])ccc1NCCCc1ccccc1,2
3,O=c1c(-c2ccc(O)cc2)coc2cc(O)ccc12,2
4,NC(=O)c1cccc(N)c1,2
5,CCN1CCCC1CNC(=O)c1cc(S(N)(=O)=O)ccc1OC (stereo unspecified),1.5
6,COc1c(OC)c2occc2c2oc(=O)ccc12,2
7,NC1(C(=O)O)CCCC1,2
8,CON,2
9,C=NC(C(=O)NC1C(=O)N2C1SC(C)(C)C2C(=O)O)c1ccccc1 (stereo unspecified),2
10,COc1cc(OC)c2ccc(=O)oc2c1,2
11,COc1cc(C)c2c(=O)cc(-c3ccccc3)oc2c1,1
12,O=C(O)c1cc(=O)c2cccc(O)c2[nH]1,1
13,C[C@]12CCC3c4ccc(OS(=O)(=O)O)cc4CCC3C1CC[C@H]2O (stereo partly specified),2
14,NC1=NCCN1CC(=O)O,2
15,CC(=O)N[C@@H]1[C@@H](O)[C@H](O)[C@@H](CO)O[C@H]1O,2

# Test: suppressors of polyglutamine aggregation in yeast, 75Q-TubH (AID 1616)
# Details: S. cerevisiae 75Q-TubH polyglutamine aggregation suppression; stronger effect = higher value
row,Compound,aggregation suppression score
1,NC(Cn1ccc(=O)c(O)c1)C(=O)O (stereo unspecified),0.845
2,N#Cc1ccc2c(c1)N(CCCN1CCC(O)CC1)c1ccccc1S2,1.12
3,O=C(O)c1cc([N+](=O)[O-])ccc1NCCCc1ccccc1,0.265
4,O=c1c(-c2ccc(O)cc2)coc2cc(O)ccc12,1.43
5,CC(C)=CCc1c2c(c3occ(-c4ccc(O)c(O)c4)c(=O)c3c1O)C=CC(C)(C)O2,-1.07
6,NC(=O)c1cccc(N)c1,1.37
7,CCN1CCCC1CNC(=O)c1cc(S(N)(=O)=O)ccc1OC (stereo unspecified),1.43
8,COc1c(OC)c2occc2c2oc(=O)ccc12,0.328
9,NC1(C(=O)O)CCCC1,1.57
10,CON,1.29
11,C=NC(C(=O)NC1C(=O)N2C1SC(C)(C)C2C(=O)O)c1ccccc1 (stereo unspecified),0.649
12,O=C1C=CC(=C(c2ccc(O)cc2)c2ccc(O)cc2)C=C1,1.13
13,COc1cc(OC)c2ccc(=O)oc2c1,0.869
14,O=C1c2ccc(O)c(O)c2C(=O)c2c(O)ccc(O)c21,0.505
15,COc1cc(C)c2c(=O)cc(-c3ccccc3)oc2c1,-0.775
16,O=C(O)c1cc(=O)c2cccc(O)c2[nH]1,1.12
17,C[C@]12CCC3c4ccc(OS(=O)(=O)O)cc4CCC3C1CC[C@H]2O (stereo partly specified),1.25
18,NC1=NCCN1CC(=O)O,0.99
19,CC(=O)c1c(O)c(C)c(O)c2c1OC1=CC(=O)C(C(C)=O)C(=O)C12C (stereo unspecified),0.354
20,CC(=O)N[C@@H]1[C@@H](O)[C@H](O)[C@@H](CO)O[C@H]1O,1.62

# Test: circadian clock period modulators, cell-based, LOPAC library, luminescence reporter (AID 2774);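 further: values are relative to mean of DMSO wells on each plate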
# Details: circadian reporter cells, at 7 µM, actives lie on both sides
row,Compound,period change
1,O=C(O)c1cc([N+](=O)[O-])ccc1NCCCc1ccccc1,0.025 h (inactive)
2,O=c1c(-c2ccc(O)cc2)coc2cc(O)ccc12,0.115 h (inactive)
3,O=c1[nH]c2cc(Cl)c(Cl)cc2[nH]c1=O,0.15 h (inactive)
4,CC(CCc1ccc(O)cc1)NCCc1ccc(O)c(O)c1 (stereo unspecified),0.025 h (inactive)
5,NC(=O)c1cccc(N)c1,0.16 h (inactive)
6,CCN1CCCC1CNC(=O)c1cc(S(N)(=O)=O)ccc1OC (stereo unspecified),-0.06 h (inactive)

# Test: hESC survival regulators, cell-based (AID 493140);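 further: cells exposed to compounds for four days before counting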
# Details: human embryonic stem cell survival screen; stronger effect = higher value
row,Compound,survival
1,NC(Cn1ccc(=O)c(O)c1)C(=O)O (stereo unspecified),11.3 (inactive)
2,O=c1c(-c2ccc(O)cc2)coc2cc(O)ccc12,70.6 (inactive)
3,CC(CCc1ccc(O)cc1)NCCc1ccc(O)c(O)c1 (stereo unspecified),15.4 (inactive)
4,CCN1CCCC1CNC(=O)c1cc(S(N)(=O)=O)ccc1OC (stereo unspecified),17.8 (inactive)
5,COc1c2ccoc2nc2c(OC)c(OCC(O)C(C)(C)O)ccc12 (stereo unspecified),4.17 (inactive)
